High-throughput results: PubChem BioAssay, National Center for Advancing Translational Sciences (NCATS)
HT1080-NT tox: kills 2HG-producing HT-1080-NT fibrosarcoma cells; HT-1080-NT fibrosarcoma viability, CellTiter-Glo ATP luminescence, 48 h; Potency, µM (top dose mostly 46.1 µM), actives largely listed as cytotoxic; 360,000 tested, 1.6% active; AID 686970;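 further: NT is the 2HG producing partner of a matched IDH1 knockdown line; nearly all actives have a fitted effect of over 55% in size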
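Fibrosarcoma NT cells, 750 per well in 5% FBS RPMI, were exposed to compound for 48 hours. Viability: CellTiter-Glo luminescence.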
DT40 TDP1 no CPT: qHTS for Inhibitors of human tyrosyl-DNA phosphodiesterase 1 (TDP1): qHTS in cells in absence of CPT; DT40 Tdp1-/- hTDP1 cells, no CPT, ATP luminescence, 48 h; Potency, µM (titrated, usually from 46.2 µM), most hits filed as inhibitors; 420,000 tested, 15% active; further: nearly all actives have a fitted effect of over 55% in size
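Readout: luminescence from CellTiter-Glo after 30 min in the dark at RT. Cells: DT40 Tdp1-/- with stable hTDP1, 400/well. Exposure: compounds alone, ≥48 hr, 37 °C.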
HT1080 IDH1KD tx: kills HT-1080 cells with IDH1 knockdown | Potency, µM (top dose mostly 46.1 µM), hits mostly cytotoxic | HT-1080 IDH1 knockdown viability, ATP luminescence, 48 h | 360,000 tested, 2% active
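HT-1080-IDH1KD cells (IDH1 knocked down), 750/well in RPMI with 5% FBS, treated with compound 48 h at 37 degrees C. Viability by CellTiter-Glo luminescence, normalised to DMSO and no-cell wells; concentration-response curves classed.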
IL1B secr inh: inflammasome signaling inhibition, IL-1 beta readout; THP-1 LPS/ATP IL-1B secretion, AlphaLISA, 16 h; stronger effect = lower value; activity change, % at 57.5 µM; 360,000 tested, 4.7% active; AID 743279; in the data active means activity change below about -50%; inconclusive means mostly about -30% to -49%
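Secreted IL-1B measured by AlphaLISA bead assay after 16 h compound exposure of THP-1 cells; compounds (final up to 57.5 uM) added 1 h before LPS (250 ng/mL) and ATP (1.25 mM) stimulation; lower signal means less secretion.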
TDP1 cell CPT: growth inhibition of DT40 Tdp1-/-;hTDP1 cells with camptothecin (screen for TDP1 inhibitors). chicken DT40 Tdp1-/-;hTDP1 cells + 20 nM CPT, ATP luminescence, 48 h. Potency, µM (highest dose often 46.2 µM), usual class: inhibitors. 420,000 tested, 12% active; further: nearly all actives have a fitted effect of over 55% in size
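Chicken DT40 Tdp1-/- cells stably complemented with human TDP1 were seeded at 400 cells/well in medium containing 20 nM camptothecin, exposed to pin-transferred compounds, and grown at 37 °C for at least 48 hr. Viability was read as ATP luminescence.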
Numbers stand for hits; i = inactive; ? = inconclusive; nt = no result given; ! = a repeat was not active. Hits are enriched below; roughly 19% of the tested compounds scored in any of these assays. Unless noted, the call rests on the fitted dose curve; in most records, active means well fitted curve in the direction sought with a large enough effect; inconclusive means small, poorly fitted or top-dose-only effect, or another doubt; inactive means no such curve, though single readings can be large; an effect the other way counts as inactive or inconclusive.

SMILES	HT1080-NT tox	DT40 TDP1 no CPT	HT1080 IDH1KD tx	IL1B secr inh	TDP1 cell CPT
O=C(c1cccc(S(=O)(=O)NCc2ccccc2)c1)N1CCN(c2ccc(F)cc2)CC1	i	?	i	i	?
Cc1ccc(O)c(N=Cc2sc3ccccc3c2Cl)c1	?	?	i	i	?
N#C/C(=C/C1=C(N2CCOCC2)C(=C/c2ccc(Cl)cc2Cl)/CC1)C(=O)Nc1ccccc1F	i	10µM	i	i	?
CCOC(=O)C1(CCOc2ccccc2)CCN(Cc2cccc(OC)c2O)CC1	?	?	?	-85	?
O=S(=O)(CC(CN1CCCCC1)N1CCCCC1)c1ccc2ccccc2c1 (stereo not drawn)	?	2.6µM	?	-97	5.2µM
CCCCN1CC(c2nc3ccccc3n2CCCCOc2cccc(C)c2C)CC1=O (stereo not drawn)	nt	21µM	nt	nt	?
Clc1ccc(-c2cnc3n2CCCCC3)cc1	i	9.2µM	i	?	15µM
CCCCN1C(=O)CN(C2CCCCCC2)C(=O)C1c1ccc(OCCC)c(OC)c1 (stereo not drawn)	nt	?	nt	nt	12µM
Cc1ccc(CN(C(=O)COc2ccc(C(C)(C)C)cc2)C2CCS(=O)(=O)C2)o1 (stereo not drawn)	nt	21µM	nt	nt	?
Cc1ccc(C(O)c2ncc(-c3ccccc3Cl)[nH]2)cc1F (stereo not drawn)	i	?	i	i	?
COc1ccc(CN2C(=O)C(CC(=O)NCCCCc3ccccc3)CC(C(=O)N(C)C)=C2C)cc1 (stereo not drawn)	i	18µM	i	i	?
Cc1ccc(/C=N/NC(=O)c2ccc3ccccc3c2)s1	?	0.82µM	2.3µM	i	0.82µM
CCn1c(=O)cc(OCC(=O)N(C)c2ccccc2F)c2ccccc21	i	i	i	i	i
CCOc1ccc(Cl)cc1-c1cc(C(=O)NCc2ccccc2OC)[nH]n1	i	18.4µM	i	i	?
CC(=O)c1cccc(NC(=O)CSc2ccc(-c3cccnc3)nn2)c1	i	?	i	i	i
N#Cc1nc(COc2cccc(Cl)c2)oc1NCc1ccco1	i	18µM	i	i	21µM
Cn1cnnc1SCC(=O)Nc1ccc(S(N)(=O)=O)cc1	i	i	i	i	i
Cc1nc(NC(C)c2ccccc2)sc1C(=O)Nc1ccccc1 (stereo not drawn)	i	i	i	-52	?
COCCN(C(=O)C(F)(F)F)C(C(=O)NC1CCCCC1)c1ccco1 (stereo not drawn)	i	?	i	i	i
O=C(c1cnccn1)N1CCC2(CC1)CN(c1ccncc1)C2	nt	i	nt	nt	i
CC1(C)SC(=S)N(/N=C/c2cccnc2)C1N(O)C(=O)NC1CCCCC1 (stereo not drawn)	i	i	i	i	i
Cc1ccc2nc(SCC(=O)Nc3cccc([N+](=O)[O-])c3)[nH]c2c1	i	i	?	?	i
Cc1cccc(CN2C(=O)c3ccccc3Sc3ccc(C(=O)NCc4cccs4)cc32)c1	nt	i	nt	nt	i
COc1ccc(Nc2c(-c3ccc(C)o3)nc3ccc(Cl)cn23)cc1	nt	18µM	nt	nt	7.3µM
CC(N=C1NS(=O)(=O)c2ccccc21)C(=O)OCC(=O)N(C)C1CCS(=O)(=O)C1 (stereo not drawn)	i	i	i	i	i
SMILES	HT1080-NT tox	DT40 TDP1 no CPT	HT1080 IDH1KD tx	IL1B secr inh	TDP1 cell CPT
CN(C(=O)c1cccc(NC(=O)Cc2ccc(NC(=O)C3CCCN(C(=O)C4CCCC4)C3)cc2)c1)C1CCCCC1 (stereo not drawn)	i	16µM	i	i	?
COc1ccc(OC)c(CNC(=O)c2cnc(N(C)C)nc2)c1	nt	i	nt	nt	i
Cc1cc(OCCCn2ccnc2)ccc1[N+](=O)[O-]	i	?	i	-79	i
C=CCc1cccc2cc(C(=O)N3CCN(c4ccccn4)CC3)c(=O)oc12	i	i	i	i	i
COc1ccc(OC)c(N2C(=O)c3ccccc3C2c2nnnn2-c2ccc3c(c2)OCCO3)c1 (stereo not drawn)	i	?	i	i	?
CS(=O)(=O)N1CCC(C(=O)Nc2cc(C(F)(F)F)ccc2Cl)CC1	i	i	i	i	i
Cc1cc(C)cc(NC(N)=S)c1	i	i	i	i	?
CCOC(=O)C1CCCN(C(=O)c2ccc(S(=O)(=O)NCc3ccco3)cc2)C1 (stereo not drawn)	i	i	i	i	?
O=C1C2C3c4ccccc4C(c4ccccc43)C2C(=O)N1c1cccnc1 (stereo not drawn)	i	i	i	i	i
CC1(C(=O)Nc2ccc3ccccc3c2)CCC(=O)N1CCCn1ccnc1 (stereo not drawn)	i	i	i	i	i
Cc1ccc(-c2csc(Nc3ccccn3)n2)cc1	?	?	i	-77	?
CC(=O)C1=CCC(c2cccc3ccccc23)N(S(=O)(=O)c2ccc(C)cc2)C1 (stereo not drawn)	?	18.4µM	?	i	?
CCc1nc(SC)[nH]c(=O)c1C	i	i	i	i	i
COc1ccc(NC(=O)[C@@H]2CCCN2S(=O)(=O)c2ccc(Cl)cc2)cc1	i	?	i	i	?
CC(=O)c1c(N2CCN(CCO)CC2)nc(=S)n(-c2ccccc2)c1C	i	i	i	i	i
COCCN(Cc1ccc(F)cc1)C(=O)c1cc2ccccc2oc1=O	i	i	i	i	i
Cc1cc(C(=O)c2ccc(C(C)(C)C)cc2)c(NC(=O)CCl)s1	?	4.6µM	?	-51	5.8µM
CC12CCC(=O)N1C(C(=O)NNC(=O)COc1cccc(C(F)(F)F)c1)CS2 (stereo not drawn)	i	i	i	i	i
Cc1ccc(NC(=O)COc2ccc(N(C)S(=O)(=O)c3ccc(F)cc3)cc2)cc1	i	16µM	i	i	?
CCN(C(=O)COc1cc(=O)n(CC)c2ccccc12)c1cc(Cl)ccc1OC	i	21µM	i	i	?
Fc1ccc(NC(=S)SCc2ccc3c(c2)OCO3)cc1F	i	18µM	i	i	?
CC1(C)Cc2c(cnn2-c2ccccc2)C(=O)/C1=N\NC(=O)c1ccccc1O	i	i	i	i	i
Cc1[nH]c2c(ccc3ccccc32)c1C1C(CCN)C1(C)C (stereo not drawn)	i	23µM	i	?	?
CC(=O)Nc1cncc(-c2cccc(C(=O)N(C)C)c2)n1	?	i	i	i	i
Cc1cc(/C=C(\C#N)C(=O)O)c(C)n1CC1CCCO1 (stereo not drawn)	i	21µM	i	i	?
CC(=O)Nc1ccc(S(=O)(=O)N2CCN(C(=O)N3CCOCC3)CC2)cc1	i	i	i	i	i
CCN(C(=O)COC(=O)c1c(-c2ccccc2)noc1C)c1c(N)n(Cc2ccccc2)c(=O)[nH]c1=O	i	i	i	i	i
CC(=O)c1ccc(S(=O)(=O)N2CCN(CC(=O)Nc3ccccc3C(=O)NC3CC3)CC2)cc1	i	?	i	i	?
